Results filed as inconclusive are left out. Unmarked numbers belong to inactive results. Calls of active or inactive are those of the source. Calls come from the whole dose curve; as a rule, active = well fitted inhibition curve with a large enough effect; inconclusive = small, poorly fitted or top-dose-only effect; inactive = flat fitted curve, though single readings scatter.

Assay [1] addresses Glutathione peroxidase 1 (Homo sapiens) (UniProt P07203). Briefly: Primary qHTS Assay for Inhibitors of Recombinant Selenoprotein Glutathione Peroxidase 1 (GPX1) (AID 1845191). The essentials:
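GPX1 10 nM, GR 100 nM, GSH 1 mM, NADPH 0.5 mM, CHP 0.5 mM (final). 30-min cpd preincubation, RT. Ex340/Em450 read t=0, t=15 min.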
On the technique in general: qHTS replaces the single test concentration by a dilution series.

Assay [2] addresses Phospholipid hydroperoxide glutathione peroxidase GPX4 (Homo sapiens) (UniProt P36969). The experiment in a line: Primary qHTS Assay for Inhibitors of Recombinant Selenoprotein Glutathione Peroxidase 4 (GPX4) (AID 1845192). For activity change, negative = inhibition: series mostly up to about 50 µM. The essentials: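 qHTS, GR-coupled: GPX4 200 nM + cpd 30 min RT → GSH 1 mM, NADPH 0.5 mM, GR 100 nM → CHP 0.5 mM start; fluor 340/450 at t0 and t15 min; no-enzyme wells as control.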
% is set by controls: 0 for no effect and ±100 for the full control effect; potency is the fitted concentration of half-maximal effect.
Note: nearly all actives have a fitted effect of over 65% in size.

Sequence of Glutathione peroxidase 1 (Homo sapiens) (P07203 whole entry, looked up): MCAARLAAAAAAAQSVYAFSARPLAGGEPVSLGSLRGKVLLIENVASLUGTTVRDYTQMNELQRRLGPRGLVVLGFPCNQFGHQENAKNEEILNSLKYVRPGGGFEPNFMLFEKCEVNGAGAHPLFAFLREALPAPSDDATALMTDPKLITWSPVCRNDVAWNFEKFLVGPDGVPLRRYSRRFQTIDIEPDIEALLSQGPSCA
Sequence of Phospholipid hydroperoxide glutathione peroxidase GPX4 (Homo sapiens) (P36969 whole entry, looked up): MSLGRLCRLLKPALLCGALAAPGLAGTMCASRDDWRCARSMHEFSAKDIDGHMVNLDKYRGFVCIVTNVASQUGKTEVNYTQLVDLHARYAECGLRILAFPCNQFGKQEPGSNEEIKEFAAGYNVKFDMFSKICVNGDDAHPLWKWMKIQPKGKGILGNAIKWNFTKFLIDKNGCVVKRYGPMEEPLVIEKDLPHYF

Take `C=Cc1ccccc1`: the Potency result in assay [1] is “inactive”.

Take `O=C(Cn1cnnn1)N[C@@H]1C(=O)N2C(C(=O)O)=C(CSc3nncs3)CS[C@H]12`: in assay [1], the Potency was 18 µM (active). The Potency entry in assay [2] was “inactive”. `CCCCCCCCCCCCCCCCCC(=O)OCCO`: the Potency entry in assay [1] and in assay [2] was “inactive” throughout. As for `FC(F)(F)c1ccc(CNc2ccc(Cc3c[nH]c4ncc(Cl)cc34)cn2)cn1`, the Potency entry in assay [1] and in assay [2] was “inactive” in each case. For `CCC(C)C(C(=O)OCC[N+](C)(CC)CC)c1ccccc1` (centres undefined), the Potency entry in assay [1] and in assay [2] was “inactive” throughout. For the molecule `CCCCCCCCCCCCCCCCCC(=O)[O][Al]`, the activity, negative = inhibition in assay [1] was -27.3% [at 4.49 µM]. The activity change, negative = inhibition in assay [2] is -12.8% [at 4.52 µM]. With `Cc1[nH]cnc1C[C@H]1CCc2c(C)c3ccccc3n2C1=O`, the Potency entry in assay [1] and in assay [2] was “inactive” in each case.

In the case of `O=P(O)(O)C(O)(Cc1cnc2ccccn12)P(=O)(O)O`, the activity, negative = inhibition in assay [1] is -12.2% [at 0.4 µM]. Also, the activity change, negative = inhibition in assay [2] was 0.142% [at 0.409 µM]. In the case of `CCN1CCCC1CNC(=O)c1cc(S(=O)(=O)CC)ccc1OC` (centres undefined), the Potency result in assay [1] and in assay [2] was “inactive” each time. As for `CN(C(=O)CO)c1c(I)c(C(=O)NCC(O)CO)c(I)c(C(=O)NCC(O)CO)c1I` (centres undefined), the Potency entry in assay [1] and in assay [2] was “inactive” throughout.

Consider `OCC(O)COc1ccc(Cl)cc1` (centres undefined), for which the Potency result in assay [1] and in assay [2] was “inactive” in each case. In the case of `CO[C@H]1[C@@H](O)[C@H](N)[C@@H](O[C@H]2O[C@H]([C@H](C)N)CC[C@H]2N)[C@H](O)[C@@H]1N(C)C(=O)CN`, the Potency entry in assay [1] and in assay [2] was “inactive” each time. Turning to `Cc1c(N)nc(C(CC(N)=O)NCC(N)C(N)=O)nc1C(=O)NC(C(=O)NC(C)C(O)C(C)C(=O)NC(C(=O)NCCc1nc(-c2nc(C(=O)NCCCN[C@@H](C)c3ccccc3)cs2)cs1)C(C)O)C(O[C@@H]1O[C@@H](CO)[C@@H](O)[C@H](O)[C@@H]1O[C@H]1O[C@H](CO)[C@@H](O)[C@H](OC(N)=O)[C@@H]1O)c1cnc[nH]1` (some centres undefined), the Potency entry in assay [1] and in assay [2] was “inactive” each time. Regarding `O=S(=O)(O)Oc1ccc(C(c2ccc(OS(=O)(=O)O)cc2)c2ccccn2)cc1`, the Potency entry in assay [1] and in assay [2] was “inactive” each time.

Take `COc1cc(C[C@@H]2NCCc3cc(O)c(O)cc32)cc(OC)c1OC`: the Potency result in assay [1] and in assay [2] was “inactive” each time. With `C[C@H]1C[C@@H]2[C@H]([C@@H](O)C[C@@]3(C)[C@H]2CC[C@]3(O)C(=O)COC(=O)CCC(=O)O)[C@@]2(C)C=CC(=O)C=C12`, the Potency entry in assay [1] and in assay [2] was “inactive” throughout. `C[C@@H]1COCCN1c1cc(=O)n2c(n1)N(Cc1cncc(Cl)c1)[C@H](C(F)(F)F)CC2`: the Potency entry in assay [1] and in assay [2] was “inactive” in each case. For `CC(C)(C)CC(=O)OCC(=O)[C@@]12OC(C)(C)O[C@@H]1C[C@H]1[C@@H]3CCC4=CC(=O)C=C[C@]4(C)[C@@]3(F)[C@@H](O)C[C@@]12C`, the Potency result in assay [1] and in assay [2] was “inactive” throughout. As for `CC(=O)O[C@H]1C[C@@H]2CC[C@@H]3[C@H](CC[C@@]4(C)[C@H]3C[C@H](N3CC[N+](C)(C)CC3)[C@@H]4OC(C)=O)[C@@]2(C)C[C@@H]1N1CC[N+](C)(C)CC1`, the Potency entry in assay [1] and in assay [2] was “inactive” each time. As for `CC#CCC(C)[C@H](O)/C=C/[C@@H]1[C@H]2C/C(=C/CCCC(=O)O)C[C@H]2C[C@H]1O` (some centres undefined), the Potency entry in assay [1] and in assay [2] was “inactive” each time. For the molecule `CSCC[C@H](NC(=O)[C@H](Cc1ccc(OS(=O)(=O)O)cc1)NC(=O)[C@@H](N)CC(=O)O)C(=O)NCC(=O)N[C@@H](Cc1c[nH]c2ccccc12)C(=O)N[C@@H](CCSC)C(=O)N[C@@H](CC(=O)O)C(=O)N[C@@H](Cc1ccccc1)C(N)=O`, in assay [1], the Potency entry is “inactive”. For the same molecule, in assay [2], the Potency was 15.8 µM (active). For `NCCCNCCCCNC(=O)C(O)NC(=O)CCCCCCN=C(N)N` (centres undefined), the Potency result in assay [1] and in assay [2] was “inactive” each time. Regarding `CC(=O)OCC(=O)[C@@]1(O)[C@H](C)C[C@H]2[C@@H]3C[C@H](F)C4=CC(=O)C=C[C@]4(C)[C@H]3[C@@H](O)C[C@@]21C`, the Potency result in assay [1] and in assay [2] was “inactive” in each case.

`CC(C(=O)O)c1ccc(C2CCCCC2)c2ccccc12` (centres undefined): the Potency entry in assay [1] was “inactive”. For the same molecule, the Potency in assay [2] was 15.8 µM (active). Take `CC(C)(S)C(=O)N[C@@H](CS)C(=O)O`: the Potency entry in assay [1] and in assay [2] was “inactive” in each case. With `COC(=O)Nc1cc(Nc2cc(NC3CC3)c3ncc(C#N)n3n2)c(Cl)c(N2CCN(C)CC2)c1`, the Potency entry in assay [1] and in assay [2] was “inactive” in each case.

With `CN(C)Cc1ccccc1`, the Potency entry in assay [1] and in assay [2] was “inactive” throughout. With `C=C1CC2C3CCC4=CC(=O)C=C[C@]4(C)[C@@]3(F)[C@@H](O)C[C@]2(C)[C@@]1(O)C(=O)COC(C)=O` (some centres undefined), the Potency result in assay [1] and in assay [2] was “inactive” throughout. In the case of `CCC(c1ccccc1)c1noc(CCN(CC)CC)n1` (centres undefined), the Potency result in assay [1] and in assay [2] was “inactive” throughout.

For `COc1ccc(CNCC(O)COc2ccc3[nH]c(=O)ccc3c2)cc1OC` (centres undefined), the Potency result in assay [1] and in assay [2] was “inactive” in each case.

For `CCN(CC)CCOC(=O)c1ccc(N)cc1Cl`, the Potency result in assay [1] and in assay [2] was “inactive” each time. Take `CN1CCN(C2=Nc3ccccc3Cc3ccccc32)CC1`: the Potency result in assay [1] and in assay [2] was “inactive” throughout. Regarding `CC(CC(c1ccccc1)c1ccccc1)NC(C)(C)C` (centres undefined), the Potency result in assay [1] and in assay [2] was “inactive” each time. Regarding `CCCCC(=O)O`, the Potency result in assay [1] and in assay [2] was “inactive” each time. Turning to `CS(=O)(=O)OCCCNCCCOS(C)(=O)=O`, the Potency entry in assay [1] and in assay [2] was “inactive” throughout.

Values taken from PubChem BioAssay (NCATS).
